Measurements as given in PubChem BioAssay AID1259343 (VanderVen Lab, College of Veterinary Medicine, Cornell …, 2017).
The campaign covered roughly 6,200 compounds. About 2,900 (47%) were called active. The set was probably picked from earlier hits. The list shows a part of the results. Values without a mark were called inactive. No stated cut-off is given here; in the data, active means inhibition above about 50%; inactive means the rest.

Assay: Mycobacterium tuberculosis growth inhibition, primary screen (AID 1259343)
Conditions: inhibition: at 10 µM, stronger effect = higher value; outcome: 10 uM
Work on `Cc1sc(C(=O)N2CCOC(C(N)=O)C2)cc1-c1ccc(F)cc1` (centres undefined) yielded an inhibition of 5.13%. For `CC(C)c1ccc(-c2noc(CN(C)c3ccccc3)n2)cc1`, the inhibition was 63.2% (active). `Nc1ncc(N=Nc2cccc(C(F)(F)F)c2)s1` showed an inhibition of 2.91%. With `O=C(CSC(F)(F)F)NCC1CCC1` the inhibition was -78.2%. With `O=C(Nc1ccc(-n2cccn2)cc1)C1CCN(CC2CCOC2)CC1` (centres undefined) the inhibition was 87.4% (active). For `CC(C)Oc1ncc(C(=O)N2CCc3ccc(O)cc3C2)cc1Cl`, the inhibition was 33.5%. For `CC1(Oc2ccccc2-c2ccno2)CCN(Cc2ccc(-c3ccccc3)o2)C1` (centres undefined), the inhibition was 25.5%. Compound `CSc1ccccc1NC(CNS(=O)(=O)c1ccccc1)c1ccccc1` (centres undefined) has an inhibition of -10.3%. With `CN(Cc1cccnc1)C(=O)c1cc(COc2ccc(F)c(F)c2)on1` the inhibition was 60.5% (active). With `N=C1c2ccccc2CN1c1ccc(OC(F)(F)C(F)F)cc1` the inhibition was 64.2% (active). For `COc1ccc(-n2nnc3c(SCc4cccc(F)c4)ncnc32)cc1`, the inhibition was 88.2% (active). In the case of `CCc1ccc(C(C)NS(=O)(=O)CC2CCCCC2)cc1` (centres undefined), the inhibition is reported as 24.7%. With `CSc1c(C#N)c(=O)[nH]c2sc(C#N)c(N)c12` the inhibition was 29.1%. With `COc1ccc(N2C(=O)C3N=NN(Cc4ccccc4)C3C2=O)cc1Cl` (centres undefined) the inhibition was 20.8%. For `O=C1NC(=O)/C(=C/c2csc(-c3ccccc3)n2)S1`, the inhibition was 59.2% (active). For `COc1ccc(Br)cc1S(=O)(=O)Oc1ccc2ccccc2c1`, the inhibition was 95.9% (active). In the case of `Cc1ccc(COc2ccc3c(C4CC4)noc3n2)cc1F`, the inhibition is reported as 94.2% (active). With `COc1cc(OC)cc(-c2cc3c(Nc4ccccn4)nccc3n2C)c1` the inhibition was 57% (active). In the case of `CN1CCCc2cc(NC(=O)NCCC(=O)NC3CCCC3)ccc21`, the inhibition is reported as 0.23%. In the case of `O=S(=O)(NCc1ncc(-c2ccccc2)o1)N1CCCCCC1`, the inhibition is reported as 58.4% (active). Compound `Cn1c(=O)cc2c3c(cccc31)C(=O)c1ccccc1-2` has an inhibition of 11.1%. `O=C(Nc1ccccc1Cl)c1csc2c1CCCC2` gave an inhibition of 50%. For `CCCCCOc1ccc(C(=O)N2CCC(O)(c3ccccc3)CC2)cc1OCCCCC`, the inhibition was 35.2%. In the case of `CCc1cc(OCCCCn2cnc3ccccc3c2=O)ccc1Cl`, the inhibition is reported as 64.6% (active). `CC1Cc2cc(CNC(=O)c3cc(C(C)C)nn3C)ccc2O1` (centres undefined) gave an inhibition of 3.55%. With `CCOC(=O)c1ccc(N2CN=c3sc(=Cc4ccccc4)c(=O)n3C2)cc1` the inhibition was 88.9% (active). `CCn1c(=S)[nH]c2sc3c(c2c1=O)CCC(C)C3` (centres undefined) showed an inhibition of 21.2%. In the case of `CN(c1ccc(C(N)=O)nn1)C1CCc2ccccc2C1` (centres undefined), the inhibition is reported as 60.2% (active). With `COc1ccc(NC(=O)c2c[nH]c3c(c(C)nn3-c3ccccc3)c2=O)cc1` the inhibition was 67.8% (active). In the case of `Cc1ccc(NC(=O)CCC2CCCO2)cc1Cl` (centres undefined), the inhibition is reported as 96.2% (active). For `Oc1c(C(c2ccc(F)cc2)N2CCOCC2)ccc2cccnc12` (centres undefined), the inhibition was 82.2% (active). With `Cc1[nH]c2ccccc2c1N=Nc1ccc(F)cc1` the inhibition was 11.2%. With `O=C(Nc1nc(-c2ccc(Br)cc2)cs1)c1cc(Cl)ccc1[N+](=O)[O-]` the inhibition was 94.8% (active). For `CCc1cc(C=NC2CCCCC2)c(O)s1`, the inhibition was 54.5% (active). In the case of `CCCCCCCOc1ccc(C(C)=NOC)cc1`, the inhibition is reported as 41.4%. With `O=C(Nc1ccnn1C1CCCCC1)c1c(O)cc(F)cc1F` the inhibition was 29.4%. `Cc1csc(Nc2ccc(Cl)cc2)[n+]1-c1ccc(Cl)cc1` showed an inhibition of 16%. `Clc1ccc(-c2noc(CSc3nncs3)n2)cc1` gave an inhibition of -30.4%. For `Cc1ccc(NS(=O)(=O)c2ccc(Cl)cc2F)c(Cl)c1`, the inhibition was 73% (active). For `CCN(CC)c1cc(-c2ccccc2)nc(SCc2cccc(C(=O)O)c2)n1`, the inhibition was 8.57%. `N#CC(=Cc1ccccc1I)c1nc(-c2ccccc2)cs1` gave an inhibition of 10.6%. Compound `O=c1c2ccccc2oc2nc(C3CCCCC3)n(Cc3ccccc3)c(=O)c12` has an inhibition of -13.4%. In the case of `Cc1nc(CSc2ccc(C(=O)NNC(=O)c3ccc4c(c3)OCCO4)cc2)cs1`, the inhibition is reported as 95.3% (active). In the case of `CCCc1cc(=O)[nH]c(-n2nc(C)cc2NC(=O)c2cccc(C(F)(F)F)c2)n1`, the inhibition is reported as 91.4% (active). For `CNc1nc2cnc(Nc3ccc(Oc4ccccc4)cc3)cc2n1CCOC`, the inhibition was 69.3% (active). In the case of `COc1ccc(Nc2nc3cc(Cl)ccc3o2)cc1Cl`, the inhibition is reported as 21.2%. `Nc1ccc2oc(-c3cncc(Br)c3)nc2c1` gave an inhibition of 7.61%. With `C(=NOCc1ccc(CON=Cc2ccccc2)cc1)c1ccccc1` the inhibition was 16.2%. For `CCCn1nc(C(=O)NC(C)c2nnc3n2CCC3)ccc1=O` (centres undefined), the inhibition was 3.57%. In the case of `O=C(Nc1ccc(Oc2ccccc2)nc1)C1CCN(C(=O)c2cnsn2)CC1`, the inhibition is reported as 93.8% (active). Work on `Cc1cccc(/C=C/c2nc(-c3cc(C(=O)O)co3)cs2)c1` yielded an inhibition of 42.9%. In the case of `O=C(Cn1cnc([N+](=O)[O-])n1)Nc1cc(Oc2cccc(Cl)c2)cc([N+](=O)[O-])c1`, the inhibition is reported as -2.49%. In the case of `Cc1cc(Cn2ccnc2-c2cc3ccc(F)cc3[nH]c2=O)on1`, the inhibition is reported as -7.89%. Compound `O=C(Nc1nc2c(s1)CCN(Cc1ccccc1)C2)c1cccc(F)c1` has an inhibition of 21.5%.
